Test results taken from PubChem BioAssay AID1159580 (chemical genetic matrix, 2015).
Out of some 5,500 compounds screened, about 2,000 (36%) were called active. Inconclusive results (about 18%) are left out. The list shows a part of the results. Unmarked numbers belong to inactive results. No stated cut-off is given here; in the data, active means normalized growth mostly below about 0.91 (no sharp cut-off); inconclusive means no clear call, values can overlap the other calls; inactive means mostly above about 0.92.

Assay: chemical genetic growth profiling, strain panel (AID 1159580);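 further: tested at 20 µM; growth read once vehicle control cultures reached saturation at 30 °C; 1 = growth at the plate median or of vehicle wells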
Conditions: S. cerevisiae deletion strains, growth OD
[1] = locus YAL040C, strain CLN3, stronger effect = lower value
[2] = locus YDR150W, strain NUM1, stronger effect = lower value
[3] = locus YER002W, strain NOP16, stronger effect = lower value
[4] = locus YNL175C, strain NOP13, stronger effect = lower value
[5] = locus YNL197C, strain WHI3, stronger effect = lower value
[6] = locus YNL224C, strain SQS1, stronger effect = lower value
[7] = locus YOR083W, strain WHI5 (second series), stronger effect = lower value
[8] = locus YPL055C, strain LGE1, stronger effect = lower value
[9] = locus YPL241C, strain CIN2, stronger effect = lower value
[10] = locus YCL061C, strain MRC1 (second series), stronger effect = lower value
[11] = locus YDR363W, strain ESC2, stronger effect = lower value
[12] = locus YGR229C, strain SMI1, stronger effect = lower value
[13] = locus YMR263W, strain SAP30, stronger effect = lower value
[14] = locus YMR307W, strain GAS1, stronger effect = lower value

SMILES | normalized growth [1] | normalized growth [2] | normalized growth [3] | normalized growth [4] | normalized growth [5] | normalized growth [6] | normalized growth [7] | normalized growth [8] | normalized growth [9] | normalized growth [10] | normalized growth [11] | normalized growth [12] | normalized growth (locus YJR075W, strain HOC1, stronger effect = lower value) | normalized growth [13] | normalized growth [14] | normalized growth (locus YNL128W, strain TEP1, stronger effect = lower value) | normalized growth (locus YNL153C, strain GIM3, stronger effect = lower value) | normalized growth (locus YAL013W, strain DEP1, stronger effect = lower value) | normalized growth (locus YGR078C, strain PAC10, stronger effect = lower value)
NC(CCCCCP(=O)(O)O)C(=O)O (stereo unspecified) | 0.977 | 0.989 | 0.973 | 1 | 0.992 | 1.01 | 0.983 | 0.999 | 0.98 | – | – | – | – | – | – | – | – | – | –
CCCCCCCCCCCCCCCCCC(=O)NCC(COP(=O)([O-])OCC[N+](C)(C)C)OCC (stereo unspecified) | 0.0918 (active) | 0.0538 (active) | 0.0757 (active) | 0.0883 (active) | 0.0927 (active) | 0.0836 (active) | 0.116 (active) | – | 0.0483 (active) | 0.0501 (active) | 0.0807 (active) | 0.0622 (active) | 0.0689 (active) | 0.0519 (active) | 0.0635 (active) | 0.0936 (active) | 0.0918 (active) | – | –
CCCCCCCCCCCCCCCCCCNC(=O)OCC(COP(=O)([O-])OCC[n+]1ccsc1)OC (stereo unspecified) | 1 | – | 1.01 | 1.03 | 1.06 | 1.03 | 1.01 | 1.04 | 1.01 | 1 | 1.03 | 0.936 | – | 1 | 0.968 | – | – | 0.983 | –
CCCCCCCCCCCCCCCC(=O)NCC(COP(=O)([O-])OCC[N+](C)(C)C)OCC (stereo unspecified) | 0.322 (active) | 0.0974 (active) | 0.0938 (active) | 0.0862 (active) | 0.373 (active) | 0.151 (active) | 0.223 (active) | 0.109 (active) | – | 0.155 (active) | 0.165 (active) | – | – | 0.619 (active) | – | – | – | – | 0.971
